Source: PubChem BioAssay
TIM10 inh = growth inhibitors of TIM10 yeast strain; hit rate 1.4% among 330,000; inhibition, % at 10 µM; S. cerevisiae TIM10 strain growth, BacTiter-Glo luminescence, 24 h;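 active = inhibition of 40% or more at the single tested concentration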;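 also: wild-type TIM10 isogenic control strain grown at permissive 25 °C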
SKKanGAS inh = blocks kanamycin growth of S. pyogenes SKKanGAS strain. hit rate 1.3% among 300,000. BacTiter-Glo, 6 h. AID 1662. inhibition, % at 7.5 µM;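 active = mean replicate score, as percent of positive control median, at least 50; inconclusive = mean below 50 but one replicate at or above 50; inactive = mean and every replicate below 50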;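 also: strain carries kanamycin resistance gene driven by streptokinase promoter and grows in 40 µg/ml kanamycin; loss of luminescence reflects streptokinase promoter inhibition or plain growth inhibition; 0% = median of DMSO wells and 100% = positive control at its reference dose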
tim23-1 inh = inhibits growth of tim23-1 mutant yeast; S. cerevisiae tim23-1 growth, BacTiter-Glo luminescence, 24 h; inhibition, % at 20 µM; hit rate 1.3% among 330,000;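 active = growth inhibition of the mutant yeast at or above 50%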;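 also: temperature-sensitive mutant grown at 25 °C; plate controls were DMSO-treated mutant yeast for no effect and medium wells lacking yeast for full effect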
tim10-1 inh = inhibits growth of tim10-1 mutant yeast; AID 463190; inhibition, % at 20 µM; hit rate 2.2% among 330,000; S. cerevisiae tim10-1 ts strain growth, BacTiter-Glo, 24 h;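 active = inhibition of at least 40%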;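 also: mutant grown at 25 °C; 0% = DMSO wells with yeast and 100% = wells holding no yeast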
PfHsp90 set2 = inhibits growth of yeast expressing Plasmodium falciparum Hsp90; AID 504621; hit rate 0.32% among 310,000; S. cerevisiae expressing PfHsp90, BacTiter-Glo ATP, 48 h; yeast lacking PDR1 and PDR3 efflux regulators; inhibition, % at 9.4 µM;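 active = every replicate shows inhibition above about 80%, whatever the replicate mean, limit read from the data; inconclusive = mean inhibition reaches the set limit but some replicate falls short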;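 also: 0% = DMSO neutral controls and 100% = 20 µM radicicol positive controls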
NLRP3 yeast inh = NALP3 inhibition in yeast; inhibition, % at 10 µM; AID 2825; Yeast reconstituted NLRP3/ASC/caspase-1, beta-gal luminescence, 24 h; hit rate 0.39% among 330,000;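 active = inhibition of 50% or more; inactive = inhibition below 50%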;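 also: plate controls were induced DMSO wells for no effect and uninduced yeast grown without galactose for full effect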
* = called active by the depositor; ? = inconclusive; . = no result shown. Only some compounds are listed: those with a hit (about 4.6% of all), similar ones and a draw of the others.

SMILES	TIM10 inh	SKKanGAS inh	tim23-1 inh	tim10-1 inh	PfHsp90 set2	NLRP3 yeast inh
COc1ccccc1NC(=O)COC(=O)CCc1ccc(S(=O)(=O)N2CCOCC2)cc1	8	.	20	19	9	10
Cc1nn(-c2ccccc2)c(C)c1/C=N/NC(=O)c1cc(-c2cccc3ccccc23)n[nH]1	39	51*	25	21	38	14
O=c1cc(-c2ccccc2)[nH]n1-c1ccccc1	.	.	.	.	22	.
O=C(N/C(=C/c1ccco1)C(=O)N1CCCC1)c1cccs1	3	-1	5	15	-26	17
Cc1cc(SCC(=O)N/N=C/c2ccc(O)cc2O)c(C)cc1Br	36	79*	46	19	19	16
Cc1cc(N2C(=O)C(O)=C(C(=O)c3cc4ccccc4o3)C2c2ccc(Br)cc2)no1 (configuration not stated)	-2	87*	13	15	5	7
CC1=C(/C=C/C(C)=N\NC(=O)c2ccncc2)C(C)(C)CCC1	9	57*	15	23	6	10
COc1cc(C(c2nnnn2C2CCCC2)N2CCN(C(=O)c3ccco3)CC2)cc(OC)c1OC (configuration not stated)	8	3	19	3	24	12
O=[N+]([O-])c1cc(C(F)(F)F)cc([N+](=O)[O-])c1NCCNC(=S)Nc1ccc(Cl)c(Cl)c1	10	102*	28	37	4	19
CC1(C)C=Cc2c(c3c(c4c(=O)c(-c5ccc(O)cc5)coc24)OC(C)(C)CC3)O1	27	43	49	40	-49	15
Cc1cc(Nc2ccccc2)n(-c2nc3ccccc3[nH]2)n1	25	114*	-2	-1	-17	2
C=CCSc1n[nH]c(-c2cccs2)n1	-3	0	19	24	25	25
CC(C)Oc1ccc(C(=O)Nc2nc3ccccc3[nH]2)cc1	17	55*	13	-11	52	11
CC[n+]1c(/C=C2/C=C(C)CC(C)(C)C2)sc2ccc(OC)cc21	34	3	30	29	-1	15
O=C(NCCO)C(=O)NCC1OCCCN1S(=O)(=O)c1ccc2c(c1)OCCO2 (configuration not stated)	0	14	11	7	4	0
COc1ccc(C(=O)OCC(=O)Nc2nnc(-c3ccccc3)o2)cc1	-16	59*	9	-6	-16	9
CC(C)C[C@H](NC(=O)c1[nH]cnc1C(=O)Nc1ccccc1)C(=O)OC(C)(C)C	15	63*	38	21	-44	16
CCOc1ccc(NC(=O)c2c(NC(=O)CNCCN3CCOCC3)sc3c2CCC3)cc1	11	90*	4	23	-1	-5
CN(C)/C=C(\C=N\OCc1ccc(Cl)cc1Cl)C(=O)Nc1ccc(Cl)c(Cl)c1	8	113*	10	37	-4	-11
Cc1c(Cl)cccc1Nc1nc(N)nc(CN2CCc3ccccc3C2)n1	8	80*	-22	25	-11	15
CC(C)(C)NS(=O)(=O)c1ccc(CCC(=O)N2CCCC2)cc1	-6	-7	10	-8	21	5
Clc1ccc(COn2c(-c3ccc(Cl)cc3)nc3ccccc32)cc1	23	52*	7	13	.	18
Cc1nn(-c2ccccc2)c(Cl)c1/C=N/NC(=O)c1ccc(NS(=O)(=O)c2cccs2)cc1	3	72*	3	18	.	21
O=C(/C=C/c1ccccc1)NC(=S)NNC(=O)c1ccco1	17	76*	-21	12	-8	27
CC1(C(=O)c2ccccc2)C2c3c(ccc4ccccc34)OC(=O)C21C(=O)N1CCOCC1 (configuration not stated)	-18	2	-16	-65	105*	28
SMILES	TIM10 inh	SKKanGAS inh	tim23-1 inh	tim10-1 inh	PfHsp90 set2	NLRP3 yeast inh
Cc1cc(/C=C2\SC(=O)NC2=O)c(C)n1-c1ccc(N(C)C)cc1	-6	4	-3	-9	-4	21
CCOC(=O)c1c(C)[nH]c(C)c1C(=O)COC(=O)Cc1n[nH]c(=O)c2ccccc12	6	.	-5	-10	5	15
O=C(c1ccc(Br)o1)N1CCN(c2ccccn2)CC1	5	-5	9	11	6	16
CCCCC(=O)NC(c1cccc([N+](=O)[O-])c1)c1ccc2cccnc2c1O (configuration not stated)	.	.	.	.	115*	.
CCOc1ccc(N=Nc2ccc(O)c3ncccc23)cc1	21	92*	36	4	39	7
Cc1ccc(Oc2nnc(-c3cccs3)c3ccccc23)cc1	-5	3	15	14	-13	5
CCn1nc(NC(=O)c2ccncc2)c2cc3cc(C)ccc3nc21	1	91*	26	29	5	32
COc1cc2cc(Oc3ccc4ccc(=O)oc4c3)c(=O)oc2cc1O	3	59*	15	3	-13	8
CCc1ccc(/C=C2/SC(=S)N(CCCC(=O)Nc3ccccc3C(=O)O)C2=O)cc1	11	52*	39	38	-16	-2
O=C(O)c1cc(S(=O)(=O)NCC2COc3ccccc3O2)ccc1Cl (configuration not stated)	6	.	-9	-20	-18	7
CCOC(=O)c1ccc(NC(=O)CCNS(=O)(=O)c2cc(Br)cnc2N)cc1	-6	1	-16	-25	21	2
CCCN1CC(O)=C(C#N)C1=O	-22	-3	4	13	2	-5
CN(C)c1ccc(C(C(=O)NC2CCCCC2)N(Cc2ccco2)C(=O)c2snc(C(N)=O)c2N)cc1 (configuration not stated)	12	4	24	23	10	0
Cc1ccc(NC(=O)COC(=O)c2ccc(OCc3c(C)noc3C)cc2)cc1S(=O)(=O)N1CCOCC1	14	1	17	-6	-14	12
c1ccc(-c2ccc(C3=Nn4c(nnc4-c4cccs4)SC3)cc2)cc1	12	51*	24	-9	0	2
CC(CC(=O)N1CCN(S(=O)(=O)c2ccc([N+](=O)[O-])cc2)CC1)c1ccccc1 (configuration not stated)	18	.	32	22	7	6
O=c1cnnc(N/N=C/C2CC=CCC2)[nH]1 (configuration not stated)	9	-3	10	5	-5	10
O=C(CN1CCN(S(=O)(=O)c2ccc(F)cc2)CC1)Nc1ccc(F)cc1F	-6	-1	29	17	-12	22
Cc1cnc(NC(=O)c2cc3c(C)nn(Cc4ccccc4Cl)c3s2)s1	-33	54*	-9	2	-15	11
COCCNC(=S)NNC(=O)c1ccc(-n2cnnn2)cc1	6	10	6	6	-4	2
COc1ccc(C(=O)CC(=O)C(=O)Nc2ccccc2C(F)(F)F)cc1	0	85*	10	15	34	18
CCOc1ccc2nc(N3C(=O)/C(=C/c4ccccc4)NC3=S)sc2c1	1	100*	9	8	13	9
O=[N+]([O-])c1cc(/C=N/Nc2nc3ccccc3[nH]2)c(O)cc1O	.	97*	.	.	.	.
